Anthrax LF prot: Bacillus anthracis LF protease inhibitors, primary screen, biochemical, multiplex microsphere, MLPCN library; 360,000 tested, 0.12% active; inhibition, % at 10 µM; Lethal factor (Bacillus anthracis), P15917; multiplex microsphere protease cleavage assay; further: plate controls were buffer without enzyme for full effect and enzyme alone for no effect
BoNT-F LC inh: BoNT/F light chain protease inhibitors, primary screen, biochemical, flow cytometry, MLPCN library | Botulinum neurotoxin type F light chain protease (Clostridium botulinum) | Multiplex microsphere protease cleavage assay | 360,000 tested, 0.22% active | inhibition, % at 10 µM; in the data active means inhibition above about 35%, passing the limit was not always enough; inconclusive means no clear call, values can overlap the other calls; further: plate controls were buffer without enzyme for full effect and enzyme alone for no effect
MazF activator: activators of E. coli MazEF toxin-antitoxin RNase, primary screen, biochemical, fluorescence, uHTS. Endoribonuclease toxin MazF (Escherichia coli (strain K12)), P0AE70. FAM/BHQ RNA-DNA oligo cleavage fluorescence, 5 h. 350,000 tested, 0.32% active. activation, % at 20 µM; in the data active means activation above about 50%
Target sequence (P0AE70 whole entry, looked up): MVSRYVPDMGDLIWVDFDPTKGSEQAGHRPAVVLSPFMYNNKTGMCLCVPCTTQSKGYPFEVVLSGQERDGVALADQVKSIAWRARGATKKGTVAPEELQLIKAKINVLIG
Autofluor counter: counter-screen for toxin protease inhibitors: compound fluorescence. compound autofluorescence counterscreen, microsphere flow cytometry; active compounds read high. fluorescence intensity (no concentration beside the values). 360,000 tested, 3.1% active. AID 624483; in the data active means fluorescence intensity above about 16000; inconclusive means no clear call, values can overlap the other calls
BoNT-A LC inh2: BoNT/A light chain protease inhibitors, primary screen, biochemical, flow cytometry, MLPCN library. multiplex microsphere protease substrate cleavage. 360,000 tested, 0.17% active. inhibition, % at 10 µM. Botulinum neurotoxin type A light chain protease (Clostridium botulinum A str. ATCC 3502). AID 588499, 2011; further: plate controls were buffer without enzyme for full effect and enzyme alone for no effect
Active calls of the source: *; ? = inconclusive; . = no result shown. Compounds with a hit are over-represented: about 3.7% of the library has one in this group of screens. Unless noted, no stated cut-off is given here; in the data, active means inhibition above about 30%; inconclusive means no clear call, values can overlap the other calls; inactive means below that.

SMILES | Anthrax LF prot | BoNT-F LC inh | MazF activator | Autofluor counter | BoNT-A LC inh2
O=C(O)CCC(=O)Nc1ccc(Oc2ncnc3cc(Cl)ccc23)nc1 | ? | 40* | 10 | 3429 | 9
Cc1occc1-c1nnc(SCc2nc3ccccc3c(=O)n2CC#N)n1C | -1 | -5 | 11 | 23590* | 0
CCOC(=O)c1oc2ccccc2c1NC(=O)CCl | -3 | ? | 4 | 3651 | 0
CC1C(=O)N(Cc2cn(Cc3ccco3)nn2)CCS(=O)(=O)N1Cc1ccc(-c2ccc(F)cc2Cl)cc1 (stereo not drawn) | 0 | 0 | . | 5945 | -1
Cc1nc2c([nH]c3ccc(Br)cc32)s1 | -1 | 0 | 10 | 20775* | 0
O=C(Nc1cccc(C(F)(F)F)c1)N1CCN(C(=O)Nc2cccc(C(F)(F)F)c2)CC1 | 0 | -3 | -1 | 22460* | -2
O=C(CSc1nnc(-c2ccc(S(=O)(=O)N3CCCC3)cc2)o1)NCc1ccco1 | 1 | 3 | -2 | 21711* | 2
CCc1nc2c(OCc3ccc(C#N)cc3)cccn2c1N(C)C(=O)C(C)C | -5 | -3 | . | 2951 | 0
Cc1cc(S(=O)(=O)Nc2cc(C)c(O)c(C)c2)c(C)s1 | -6 | -5 | -18 | 16803* | -3
COc1ccc(C(=O)O/N=C(\N)Cc2ccc(Cl)cc2)cc1OC | 7 | -4 | 1 | 3250 | 0
CC(Cc1ccccc1)NC(=O)C1(c2ccccc2)CCOCC1 (stereo not drawn) | -2 | -1 | 6 | 22824* | ?
Cc1ccc(F)cc1NC(=O)C1CCCN(c2ncccn2)C1 (stereo not drawn) | -2 | -2 | -2 | 20027* | 0
COc1ccc(CCNC(=O)c2ccc(Br)o2)cc1Br | -4 | 3 | . | 6050 | 0
COc1ccccc1-c1cc(C(=O)Nc2cccnc2)no1 | -1 | 1 | 5 | 22187* | 1
Clc1cccc(-c2ccc(/C=N/n3cnnc3)o2)c1Cl | -9 | 4 | 2 | 3083 | 0
Clc1ccccc1-c1ccc(/C=N/n2cnnc2)o1 | -4 | 0 | 4 | 16641* | 0
Cc1c(C)c2ccc(O[C@@H]3O[C@H](CO)[C@H](O)[C@H](O)[C@H]3O)c(C)c2oc1=O | -12 | 12 | 10 | 3203 | 0
Cc1cc(=O)oc(C)c1C(=O)NCCNC(=O)c1c(C)cc(=O)oc1C | -2 | 1 | 15 | 2859 | 0
CCOc1ccc(N2C(=O)CC(N3CCN(c4ccc(Cl)cc4)CC3)C2=O)cc1 (stereo not drawn) | 13 | -9 | -1 | 3341 | 0
Nc1nc(NCc2ccccc2)nc(Nc2cccc(F)c2)c1[N+](=O)[O-] | -2 | 0 | 10 | 22824* | 1
Cc1ccc(NC(=O)CS(=O)CC(=O)N(CC(=O)NC2CCCC2)c2ccc3c(c2)OCCO3)cc1 (stereo not drawn) | 0 | 0 | 10 | 3431 | 0
O=C(CCN=C1NS(=O)(=O)c2ccccc21)Nc1ccc(Cl)cc1F | -2 | -9 | -6 | 9043 | -1
COC(=O)c1ccccc1NC(=O)COC(=O)c1ccc(C)c(NC(=O)c2ccco2)c1 | 0 | 0 | -2 | 21306* | ?
O=C1COc2ccc(C(=O)CSc3nnc(Cc4cccs4)n3-c3ccc(Cl)cc3)cc2N1 | 2 | 11 | -1 | 17966* | 7
O=C(Nc1cccc(Cl)c1Cl)c1csc([C@H]2C[C@H](O)[C@@H](CO)O2)n1 | -5 | -6 | . | 3795 | 0
SMILES | Anthrax LF prot | BoNT-F LC inh | MazF activator | Autofluor counter | BoNT-A LC inh2
CC(C)CSc1ncnc2c1oc1nc3c(cc12)COC(C)(C)C3 | 2 | -3 | 3 | 20132* | -1
CCOc1ccccc1OCC(=O)Nc1ccc(S(=O)(=O)Nc2nc(C)cc(C)n2)cc1 | -2 | -3 | -10 | 20817* | -2
CCOc1ccc(C2C(C#N)=C(N)Oc3cc(C)n(CCN(C)C)c(=O)c32)cc1OCC (stereo not drawn) | -2 | 0 | 6 | 16485* | 0
CC(=O)NC(C)(c1ccccc1)c1nc(-c2ccc(N(C)C)cc2)cs1 (stereo not drawn) | -5 | -4 | . | 4144 | 0
Cc1cccc2[nH]c3c(N4CCC5(CC4)OCCO5)ncnc3c12 | -4 | -2 | 11 | 22045* | ?
Clc1ccc(Nc2nc3ccccc3n3nnnc23)cc1 | -3 | 1 | 22 | 20275* | 1
Cn1nccc1-c1ccc(C(=O)NCc2ccc(Cl)cc2)c2occc12 | 1 | -4 | . | 3804 | 0
Cc1cc(C)c2cc(C#N)c(NCCCNC(=O)CCC(=O)O)nc2c1 | -2 | 2 | 2 | 21922* | ?
O=C(Nc1nc2n(n1)C(c1ccccc1)CC(c1ccc(Cl)cc1)N2)c1ccco1 (stereo not drawn) | -1 | -11 | 10 | 2618 | 0
COC(=O)c1c(-c2ccc(N(C)C)cc2)oc2c1C(OC)CCC2 (stereo not drawn) | -7 | 2 | . | 5778 | 0
O=C(NC1CC1)c1ccc2sc([C@@H]3O[C@H](CO)[C@H](O)[C@H](O)[C@H]3O)nc2c1 | -6 | -4 | . | 3922 | -1
Cn1cccc1Cc1nnc(SCC(=O)NCc2ccccc2Cl)n1-c1ccc(F)cc1 | 0 | -4 | 2 | 4738 | -1
C[C@@H](NCCCn1ccc(NC(=O)OCc2ccccc2)nc1=O)c1cccc2ccccc12 | -2 | -5 | 8 | 3566 | 0
O=C(CSc1nnc(NC2CCCCC2)s1)Nc1ccc(N2CCOCC2)cc1 | 1 | 2 | 0 | 22057* | 1
CC(C)(C)c1nc(CN2CCOCC2)ccc1O | -2 | 2 | 2 | 21380* | 2
COc1cccc(N=c2oc3ccccc3cc2-c2nc3ccccc3[nH]2)c1 | 1 | 54* | 3 | ? | 1
CC1(NC(=O)N2CCCCC2)CCS(=O)(=O)C1 (stereo not drawn) | -1 | 3 | 4 | 22585* | 2
CCN(C(=O)CSc1nc2scc(-c3ccccc3)c2c(=O)n1N)C1CCS(=O)(=O)C1 (stereo not drawn) | -2 | 11 | 8 | 5744 | 0
Cc1nc(C(F)(F)F)ccc1C(=O)N1CCC(C)(C(=O)NS(=O)(=O)C2CC2)C1 (stereo not drawn) | -5 | -11 | . | 3096 | 0
CCN1C(=O)N[C@@H](c2cccs2)C(C(=O)OC)=C1C | 4 | 1 | 7 | 4040 | 0
O=C(CSc1ncccn1)NC1CCCC1 | 1 | 1 | -3 | 3734 | 0
CCn1c(SCC(=O)NCc2cccs2)nnc1-c1cccs1 | -1 | 0 | 0 | 23563* | -2
CCc1c(C)nc(SCC(=O)Nc2c(C)n(C)n(-c3ccccc3)c2=O)[nH]c1=O | 0 | 5 | -1 | 21804* | 4
CC(CCc1ccccc1)NC(=O)CN1C(=O)NC2(CCCCC2C)C1=O (stereo not drawn) | 0 | -7 | 4 | 3071 | -1
Cc1ccc2[nH]cc(CCNC(=O)Nc3ccccc3)c2c1 | 0 | -7 | 4 | 21739* | -3
COc1ccc(OC)c(NC(=O)C2CC(=O)N(c3ccccc3)C2)c1 (stereo not drawn) | -1 | -5 | -4 | 2457 | 0
